Source: PubChem BioAssay (NCI)
About 83,000 compounds went through this panel and 20% of them were active in at least one assay; those are over-represented in the sample as a whole.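 Step 1: grow cells in 96-well plates. Step 2: add test compound at a single concentration. Step 3: incubate 48 h. Step 4: record percent growth.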 Calls of active or inactive are those of the source. Rule for the calls: active = growth percent below 10; inactive = the rest.

How the values were obtained:
Test in all cases: NCI-60 one-dose screen, 48 h (100 = growth as untreated, 0 = no growth, -100 = all killed)
Conditions in all cases: 10 µM unless noted
SK-MEL-2 melanoma = tested on: SK-MEL-2 melanoma
EKVX NSCLC = tested on: EKVX NSCLC
SN12C renal = tested on: SN12C renal
UO-31 renal = tested on: UO-31 renal
TK-10 renal = tested on: TK-10 renal
ACHN renal = tested on: ACHN renal
CAKI-1 renal = tested on: CAKI-1 renal
A498 renal = tested on: A498 renal
CCRF-CEM leukemia = tested on: CCRF-CEM leukemia
MOLT-4 leukemia = tested on: MOLT-4 leukemia
SR leukemia = tested on: SR leukemia
RPMI-8226 leukemia = tested on: RPMI-8226 leukemia
OVCAR-5 ovarian = tested on: OVCAR-5 ovarian
OVCAR-4 ovarian = tested on: OVCAR-4 ovarian
SK-OV-3 ovarian = tested on: SK-OV-3 ovarian
IGROV1 ovarian = tested on: IGROV1 ovarian
OVCAR-3 ovarian = tested on: OVCAR-3 ovarian
HS 578T breast = tested on: HS 578T breast
NCI/ADR-RES ovarian = tested on: NCI/ADR-RES ovarian

Measured: growth

CCc1ccc(Oc2c(-c3ccc(OCCc4cccc(C(F)(F)F)c4)cc3O)n[nH]c2C(F)(F)F)cc1
inactive: SK-MEL-2 melanoma 55.4% | EKVX NSCLC 50.1% | SN12C renal 19.9% | UO-31 renal 16.1% | TK-10 renal 58.4% | ACHN renal 16.6% | CAKI-1 renal 63.3% | A498 renal 35.9% | CCRF-CEM leukemia 11.6% | SR leukemia 47.3% | OVCAR-5 ovarian 84.3% | OVCAR-4 ovarian 22% | SK-OV-3 ovarian 64.9% | IGROV1 ovarian 32.8% | HS 578T breast 51.1% | NCI/ADR-RES ovarian 42%
active: MOLT-4 leukemia 4.53% | RPMI-8226 leukemia 3.94% | OVCAR-3 ovarian 0.567%

O=C1CN(CCN2CC(=O)N(Cc3ccccc3)C(=O)C2)CC(=O)N1Cc1ccccc1
inactive: SK-MEL-2 melanoma 106% | EKVX NSCLC 99.2% | SN12C renal 98.6% | UO-31 renal 76.3% | TK-10 renal 111% | ACHN renal 106% | CAKI-1 renal 92.8% | A498 renal 89.7% | CCRF-CEM leukemia 94.3% | MOLT-4 leukemia 92.3% | SR leukemia 108% | RPMI-8226 leukemia 99.5% | OVCAR-5 ovarian 109% | OVCAR-4 ovarian 106% | SK-OV-3 ovarian 113% | IGROV1 ovarian 109% | OVCAR-3 ovarian 109% | HS 578T breast 96.7%

O=c1n(Cc2ccc3ccccc3c2)ccn1Cc1ccc2ccccc2c1
inactive: SK-MEL-2 melanoma 83% | EKVX NSCLC 96.6% | SN12C renal 91.2% | UO-31 renal 86.5% | TK-10 renal 82.7% | ACHN renal 74.3% | CAKI-1 renal 90% | A498 renal 105% | CCRF-CEM leukemia 117% | MOLT-4 leukemia 91.8% | SR leukemia 97% | RPMI-8226 leukemia 104% | OVCAR-5 ovarian 82.1% | OVCAR-4 ovarian 69.3% | SK-OV-3 ovarian 90.5% | IGROV1 ovarian 91.6% | OVCAR-3 ovarian 100%

Cc1ccc(C(=O)N/N=C/c2cccc([N+](=O)[O-])c2)cn1
inactive: SK-MEL-2 melanoma 111% | EKVX NSCLC 104% | SN12C renal 105% | UO-31 renal 76.6% | TK-10 renal 118% | ACHN renal 107% | CAKI-1 renal 87.1% | A498 renal 84.9% | CCRF-CEM leukemia 96.7% | MOLT-4 leukemia 92.1% | SR leukemia 108% | RPMI-8226 leukemia 93% | OVCAR-5 ovarian 108% | OVCAR-4 ovarian 111% | SK-OV-3 ovarian 102% | IGROV1 ovarian 108% | OVCAR-3 ovarian 118% | HS 578T breast 93.1% | NCI/ADR-RES ovarian 104%

CC(=O)CC[C@H]1C(=O)N[C@@H](C(C)C)C(=O)N[C@@H](Cc2cc(O)cc(F)c2)C(=O)N2CCC[C@H](N2)C(=O)O[C@H](/C(C)=C/C=C/C(=O)OC(C)(C)C)C/C=C/C=C/[C@H](O)[C@H](C)[C@H]1O
inactive: SK-MEL-2 melanoma 62.3% | EKVX NSCLC 71.3% | SN12C renal 53.7% | UO-31 renal 56.2% | TK-10 renal 62.6% | ACHN renal 62.6% | CAKI-1 renal 57.4% | A498 renal 82.3% | CCRF-CEM leukemia 46.3% | MOLT-4 leukemia 49.5% | SR leukemia 16.7% | RPMI-8226 leukemia 37.1% | OVCAR-5 ovarian 88.6% | OVCAR-4 ovarian 56.6% | SK-OV-3 ovarian 48.8% | IGROV1 ovarian 43.8% | OVCAR-3 ovarian 54.2% | HS 578T breast 55.9% | NCI/ADR-RES ovarian 77.7%

Cc1ccc(S(=O)(=O)N/N=C/C2(c3ccccc3)CC2)cc1
inactive: SK-MEL-2 melanoma 126% | EKVX NSCLC 99% | SN12C renal 98.7% | UO-31 renal 93.2% | TK-10 renal 120% | ACHN renal 109% | CAKI-1 renal 92.6% | A498 renal 86.6% | CCRF-CEM leukemia 88.5% | MOLT-4 leukemia 90.5% | SR leukemia 101% | RPMI-8226 leukemia 96.9% | OVCAR-5 ovarian 109% | OVCAR-4 ovarian 98.8% | SK-OV-3 ovarian 110% | IGROV1 ovarian 116% | OVCAR-3 ovarian 111% | HS 578T breast 102% | NCI/ADR-RES ovarian 107%

CCCCOc1ccc(/C=N/NC(N)=S)cc1
inactive: SK-MEL-2 melanoma 85.1% | EKVX NSCLC 85.9% | SN12C renal 67.5% | UO-31 renal 43.7% | TK-10 renal 77.3% | ACHN renal 92.3% | CAKI-1 renal 83.7% | A498 renal 79.4% | CCRF-CEM leukemia 37.4% | MOLT-4 leukemia 46% | SR leukemia 84.7% | RPMI-8226 leukemia 49.1% | OVCAR-5 ovarian 93.1% | OVCAR-4 ovarian 41.3% | SK-OV-3 ovarian 92.1% | IGROV1 ovarian 52.3% | OVCAR-3 ovarian 63.2% | HS 578T breast 89.8% | NCI/ADR-RES ovarian 85.5%

CCCCNC(=O)Oc1ccc(/C(=C(\C)c2ccc(Cl)cc2)c2ccc(OCCN3CCCCC3)cc2)cc1
active: SR leukemia 7.74%
inactive: SK-MEL-2 melanoma 98.6% | EKVX NSCLC 76.9% | SN12C renal 80.5% | UO-31 renal 58.8% | TK-10 renal 87% | ACHN renal 94% | CAKI-1 renal 92.5% | A498 renal 85.2% | CCRF-CEM leukemia 72.7% | MOLT-4 leukemia 65.5% | RPMI-8226 leukemia 73.4% | OVCAR-5 ovarian 71.8% | OVCAR-4 ovarian 73.5% | SK-OV-3 ovarian 68.8% | IGROV1 ovarian 83.5% | OVCAR-3 ovarian 80% | HS 578T breast 85% | NCI/ADR-RES ovarian 85.2%

CC1(C)C2CC1C1(/C=N\Nc3ccccc3)C(C2)C(C#N)(C#N)C1(C#N)C#N (stereo not given)
inactive: SK-MEL-2 melanoma 92.7% | EKVX NSCLC 89% | SN12C renal 90% | UO-31 renal 66.6% | TK-10 renal 133% | ACHN renal 75.9% | CAKI-1 renal 70.1% | A498 renal 97.1% | CCRF-CEM leukemia 83.7% | MOLT-4 leukemia 95.7% | SR leukemia 92.4% | RPMI-8226 leukemia 90.1% | OVCAR-5 ovarian 103% | OVCAR-4 ovarian 82.5% | SK-OV-3 ovarian 97.4% | IGROV1 ovarian 64.8% | OVCAR-3 ovarian 84.7% | HS 578T breast 93.9% | NCI/ADR-RES ovarian 87.8%

COc1cccc(Cc2nn3cc(-c4ccccc4)nc3s2)c1
inactive: SK-MEL-2 melanoma 95.2% | EKVX NSCLC 94.1% | SN12C renal 96.3% | UO-31 renal 74.6% | TK-10 renal 95.1% | ACHN renal 96% | CAKI-1 renal 90.8% | A498 renal 99.5% | CCRF-CEM leukemia 30.2% | MOLT-4 leukemia 30.1% | SR leukemia 16.3% | RPMI-8226 leukemia 33.7% | OVCAR-5 ovarian 114% | OVCAR-4 ovarian 98.4% | SK-OV-3 ovarian 103% | IGROV1 ovarian 86.4% | OVCAR-3 ovarian 85.5% | HS 578T breast 106% | NCI/ADR-RES ovarian 101%

COc1cc(C(=O)c2cnc(-c3cccc4[nH]ccc34)[nH]2)cc(OC)c1OC
inactive: SK-MEL-2 melanoma 39.9% | EKVX NSCLC 42.4% | SN12C renal 31.1% | UO-31 renal 26.7% | TK-10 renal 63.4% | ACHN renal 30.2% | CAKI-1 renal 16.7% | CCRF-CEM leukemia 10.3% | MOLT-4 leukemia 14.2% | SR leukemia 13.9% | RPMI-8226 leukemia 15.8% | OVCAR-5 ovarian 50.1% | OVCAR-4 ovarian 38.9% | SK-OV-3 ovarian 35.6% | IGROV1 ovarian 26.6% | HS 578T breast 30.9% | NCI/ADR-RES ovarian 11.2%
active: A498 renal -15.9% | OVCAR-3 ovarian -18.1%

Cc1ccc(S(=O)(=O)Oc2ccc(NC(=O)c3ccc(Cl)cc3)cc2)cc1
inactive: SK-MEL-2 melanoma 99.8% | EKVX NSCLC 91.3% | SN12C renal 96.1% | UO-31 renal 91.6% | TK-10 renal 92.5% | ACHN renal 102% | CAKI-1 renal 100% | A498 renal 93.9% | CCRF-CEM leukemia 104% | MOLT-4 leukemia 104% | SR leukemia 93.6% | RPMI-8226 leukemia 97.6% | OVCAR-5 ovarian 107% | OVCAR-4 ovarian 96.5% | SK-OV-3 ovarian 98.5% | IGROV1 ovarian 97.8% | OVCAR-3 ovarian 103% | HS 578T breast 107% | NCI/ADR-RES ovarian 99.4%

CC1(C)C2CC1C1(/C=N/NC(N)=S)C(C2)C(C#N)(C#N)C1(C#N)C#N (stereo not given)
active: SR leukemia 4.63%
inactive: SK-MEL-2 melanoma 90.3% | EKVX NSCLC 93.8% | SN12C renal 87.6% | UO-31 renal 51.4% | TK-10 renal 116% | ACHN renal 44.8% | CAKI-1 renal 104% | A498 renal 94.3% | CCRF-CEM leukemia 16% | MOLT-4 leukemia 11.3% | RPMI-8226 leukemia 30.4% | OVCAR-5 ovarian 126% | OVCAR-4 ovarian 94.3% | SK-OV-3 ovarian 103% | IGROV1 ovarian 67.1% | OVCAR-3 ovarian 63.1% | HS 578T breast 88.7% | NCI/ADR-RES ovarian 93.5%

O=C(COc1ccc(/C=C2\Cc3ccc(Cl)cc3C2=O)cc1)Nc1nc2ccccc2s1
inactive: SK-MEL-2 melanoma 122% | EKVX NSCLC 117% | SN12C renal 102% | UO-31 renal 69.1% | TK-10 renal 151% | ACHN renal 94.2% | CAKI-1 renal 92.3% | A498 renal 130% | CCRF-CEM leukemia 73.5% | MOLT-4 leukemia 69.8% | SR leukemia 75.5% | RPMI-8226 leukemia 93.1% | OVCAR-5 ovarian 108% | OVCAR-4 ovarian 109% | SK-OV-3 ovarian 104% | OVCAR-3 ovarian 104% | HS 578T breast 91% | NCI/ADR-RES ovarian 99.2%
active: IGROV1 ovarian -61.5%

O=C(Nc1ccc(OS(=O)(=O)c2ccc(F)cc2)cc1)c1ccc(Cl)cc1
inactive: SK-MEL-2 melanoma 90.6% | EKVX NSCLC 101% | SN12C renal 95.7% | UO-31 renal 92.5% | TK-10 renal 95.6% | ACHN renal 103% | CAKI-1 renal 105% | A498 renal 82.9% | CCRF-CEM leukemia 98.7% | MOLT-4 leukemia 89.1% | SR leukemia 91.4% | RPMI-8226 leukemia 94.2% | OVCAR-5 ovarian 102% | OVCAR-4 ovarian 106% | SK-OV-3 ovarian 105% | IGROV1 ovarian 95.7% | OVCAR-3 ovarian 102% | HS 578T breast 104% | NCI/ADR-RES ovarian 93.1%

Cc1nn(-c2ccccc2)c2c1N=c1s/c(=C\c3ccc(C(F)(F)F)cc3)c(=O)n1CN2
inactive: SK-MEL-2 melanoma 47.1% | EKVX NSCLC 59.3% | SN12C renal 71.4% | UO-31 renal 43.4% | TK-10 renal 80% | ACHN renal 59.8% | CAKI-1 renal 59.9% | A498 renal 63.5% | CCRF-CEM leukemia 38.3% | MOLT-4 leukemia 98.8% | SR leukemia 97.9% | RPMI-8226 leukemia 16.2% | OVCAR-5 ovarian 93.4% | OVCAR-4 ovarian 51.2% | SK-OV-3 ovarian 91.5% | IGROV1 ovarian 68.3% | OVCAR-3 ovarian 138% | HS 578T breast 96.9%
